GPR7 antag: GPR7 receptor antagonists, primary screen, cell-based, fluorescence, single concentration. actives 1.1% (n = 290,000). AID 1861, 2009. Neuropeptides B/W receptor type 1 (Homo sapiens), P48145. inhibition, % at 4.4 µM. GPR7-expressing cells, fluorescence antagonist assay; in the data active means inhibition above about 16%, passing the limit was not always enough;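 further: cells stimulated with the agonist NPW; 0% = agonist with vehicle and 100% = vehicle without agonist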
Kir21 block: inhibitors of mouse Kir2.1 inward-rectifier potassium channel; Inward rectifier potassium channel 2 (Mus musculus), P35561; HEK293-Kir2.1, FluxOR thallium flux fluorescence; hits give low values; B-score at 10 µM; actives 0.85% (n = 310,000);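 active means fluorescence ratio B-score at or below minus 3 SD of library scores, with starting-brightness B-score within 2 SD, cut at about -4.2 in these data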;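 further: channel flux triggered by added potassium and thallium sulfate stimulus; B-score of peak minus minimum fluorescence over baseline after thallium stimulus; more negative B-score means stronger Kir2.1 block with less thallium influx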
ANO1 block: TMEM16A chloride channel inhibitors, primary screen, cell-based, HTS. Anoctamin-1 (Mus musculus), Q8BHY3. AID 588511, 2011. HEK293 TMEM16A/YFP iodide influx fluorescence, ionomycin. normalized B-score (activity score, 25-100; higher = stronger inhibition) at 10 µM. actives 1.2% (n = 310,000);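 active means ratio plate-corrected score three or more library SD toward inhibition, starting fluorescence score within five deviations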;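 further: score derived from kinetic fluorescence span divided by baseline fluorescence per well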
CHT PAM: CHT positive allosteric modulators, primary screen, cell-based, membrane potential dye, choline EC20. B-score at 10 µM. actives 0.49% (n = 310,000). High affinity choline transporter 1 (Homo sapiens), Q9GZV3. AID 488977, 2010. CHT-expressing cells; hits give high values; LV-AA mutant CHT in HEK293 cells;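 active means initial fluorescence not abnormally high and integrated response B-score, plate-corrected, over 3 SD above library mean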
Target sequence (Q9GZV3 whole entry, looked up): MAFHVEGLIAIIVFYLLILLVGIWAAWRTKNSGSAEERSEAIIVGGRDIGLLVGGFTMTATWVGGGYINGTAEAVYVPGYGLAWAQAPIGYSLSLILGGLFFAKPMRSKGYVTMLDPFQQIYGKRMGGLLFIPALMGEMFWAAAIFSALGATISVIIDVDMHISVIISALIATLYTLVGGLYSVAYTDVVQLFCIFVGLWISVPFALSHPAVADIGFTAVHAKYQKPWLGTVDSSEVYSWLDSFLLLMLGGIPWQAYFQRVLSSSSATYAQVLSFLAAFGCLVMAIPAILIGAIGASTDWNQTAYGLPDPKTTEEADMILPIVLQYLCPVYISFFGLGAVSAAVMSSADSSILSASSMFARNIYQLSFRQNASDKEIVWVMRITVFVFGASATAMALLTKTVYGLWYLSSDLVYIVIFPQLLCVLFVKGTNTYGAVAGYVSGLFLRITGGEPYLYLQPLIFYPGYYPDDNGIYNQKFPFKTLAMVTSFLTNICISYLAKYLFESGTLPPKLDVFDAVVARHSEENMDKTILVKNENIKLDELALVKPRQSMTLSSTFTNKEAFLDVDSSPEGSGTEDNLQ
CHT block: inhibitors of human choline transporter CHT | AID 488975, 2010 | CHT-expressing cells, membrane potential dye, choline response; hits give low values | High affinity choline transporter 1 (Homo sapiens), Q9GZV3 | actives 0.86% (n = 310,000) | B-score at 10 µM;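 active means B-score over 3 SD under the library average, and starting fluorescence ratio not unusually high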;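 further: choline stimulus applied at its EC90 after an EC20 pre-addition; B-score computed on integrated fluorescence ratio after choline addition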
ANO1 activ: TMEM16A chloride channel activators or potentiators, primary screen, cell-based, HTS | Anoctamin-1 (Mus musculus), Q8BHY3 | HEK293 TMEM16A/YFP-H148Q/I152L, iodide quench fluorescence; hits give low values | B-score at 10 µM | actives 0.3% (n = 340,000) | AID 623877, 2012;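 active means fluorescence-ratio B-score plate-corrected deviation score at least 3 library SD below zero, with starting fluorescence score within 5 deviations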;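 further: channel opened by trigger with iodide after compound preincubation; score built on the fluorescence ratio of max minus min over baseline; more negative score means more quench and so TMEM16A activation or potentiation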
TMEM16A reconf: TMEM16A chloride channel inhibitors, confirmation, cell-based, re-confirmation | shares compounds with ANO1 block | HEK293 TMEM16A/YFP-H148Q, iodide quench fluorescence; ionomycin added to raise cell calcium | inhibition, % at 10 µM | actives 39% (n = 2,300) | AID 652189, 2013;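 active means mean duplicate percent inhibition, scaled so buffer wells are 0 and the reference blocker 100, over three buffer SD above buffer mean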
TMEM16A Ca cntr: calcium mobilization in TMEM16A/YFP HEK293 cells, confirmation, counter-screen for TMEM16A inhibitor project; shares compounds with ANO1 block; Fluo4 calcium mobilization; calcium response (% of ionomycin), % at 10 µM; actives 2% (n = 2,300); AID 652231, 2013;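 active means duplicate-averaged calcium signal over 20% of the ionomycin maximum, relative to buffer baseline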;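 further: each well's signal is peak minus trough fluorescence divided by its pre-addition baseline; 0% = buffer wells and 100% = ionomycin wells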
Parental YFP cnt: iodide YFP quench changes in parental YFP-HEK293, counter-screen for TMEM16A inhibitor project, cell-based | shares compounds with ANO1 block | ionomycin | YFP ratio F(max-min)/F0 at 10 µM | 2,300 tested, under 10 active | AID 652233, 2013;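 active means yellow fluorescent protein signal ratio exceeding the buffer control mean by over 5 SD of those controls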;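 further: ratio is mean of duplicate wells from kinetic YFP trace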
ClC-1 rat inh: ClC-1 chloride channel inhibition, selectivity assay for TMEM16A inhibitor project, cell-based, voltage-dependent ClC-1; ratio percent, % at 10 µM; CHO ClC-1-YFP, iodide influx fluorescence quench; iodide control reads 0, buffer control 100; AID 652236, 2013; 2,300 tested, under 10 active; shares compounds with ANO1 block;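 active means duplicate-mean ratio percent above the mean of iodide-only control wells, which defines zero, plus 5 of their SD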;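 further: higher percent means stronger block of ClC-1 iodide influx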
Active calls of the source: *; i = inactive; / = not tested or not shown. Rows were chosen to be rich in hits. Some 3.7% of all compounds tested hit in one or more screens of this group.

SMILES | GPR7 antag | Kir21 block | ANO1 block | CHT PAM | CHT block | ANO1 activ | TMEM16A reconf | TMEM16A Ca cntr | Parental YFP cnt | ClC-1 rat inh
S=c1[nH]nc(Cc2ccc(Cl)cc2)o1 | -7.3 | -1.08 | i | i | i | i | / | / | / | /
COc1ccc(-n2c(=O)cc(N3CCOCC3)[nH]c2=O)cc1 | -0.8 | 0.11 | i | i | i | i | / | / | / | /
COc1ccc(C(=O)Nc2ccc(C)c(S(=O)(=O)N3CCCCCC3)c2)cc1 | -14.2 | 0.64 | 100* | i | i | i | i | i | -1.08 | -2.0
Cc1ccc(S(=O)(=O)N2CCN(c3ccnc4cc(Cl)ccc34)CC2)cc1 | 13.7 | 0.19 | 100* | i | i | i | i | i | -1.25 | -14.0
Cc1cc(C)c2[nH]c(=O)c(C(c3nnnn3CC3CCCO3)N3CCC(C)CC3)cc2c1 (stereo unspecified) | -4.7 | -1.78 | i | i | i | i | / | / | / | /
Nc1c(C(=O)Nc2nc3ccccc3s2)sc2nc(-c3cccs3)ccc12 | -0.2 | -1.75 | i | i | i | i | i | i | -0.621 | 19.5
CN(/N=C/c1cc([N+](=O)[O-])ccc1O)c1ccccc1 | 5.7 | -1.67 | i | i | i | i | / | / | / | /
CCOc1ccc(CCNC(=O)c2ccc3c(=O)[nH]c4c(C(=O)NC(C)C)sc(=S)n4c3c2)cc1 | -9.1 | 0.86 | i | i | i | i | / | / | / | /
COC(=O)COc1ccccc1C(N)=O | -13.8 | -0.42 | i | i | i | i | / | / | / | /
O=C(Nc1ccccc1N1CCCC1)c1ccc([N+](=O)[O-])o1 | 0.0 | 0.65 | i | i | i | i | / | / | / | /
CCOC(=O)Cc1csc(NC(=O)c2csc(C)c2)n1 | -6.9 | -0.04 | 100* | i | i | i | 42.0%* | i | -1.31 | -7.0
O=S(=O)(c1ccc(SCc2ccc(Cl)cc2)nc1)N1CCCC1 | / | / | / | / | / | i | / | / | / | /
CCCn1c(=O)c(C(=O)NNC(=O)c2ccccc2Cl)c(O)c2ccccc21 | -1.9 | 0.01 | 100* | i | i | -4.62* | i | i | -0.954 | -14.0
N#CCC(=O)Nc1ccc(C(=O)OCC(=O)Nc2ccccc2-c2ccccc2)cc1 | -8.9 | -0.19 | 100* | i | i | i | i | i | -1.09 | -10.0
COc1ccc(OC)c(CCNC(=O)c2ccc(NC3=NC4CS(=O)(=O)CC4S3)cc2)c1 (stereo unspecified) | 3.4 | -0.12 | i | i | i | i | / | / | / | /
CC1CC(C)CN(C(=O)COC(=O)c2ccc(S(=O)(=O)N(C)c3ccccc3)cc2)C1 (stereo unspecified) | / | / | / | / | / | i | / | / | / | /
COc1ccc(-n2nc(C(=O)NCC(=O)NCCc3ccc(OC)c(OC)c3)c3ccccc3c2=O)cc1Cl | 2.7 | 1.1 | 25* | i | i | i | i | i | -1.34 | -3.5
